The values that follow come from PubChem BioAssay (NCI).

This is part of a sample that, as a whole, favours compounds with a hit. Of some 83,000 tested, about 20% had one in any assay.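 Cell lines were cultured in 96-well plates, exposed to a single compound concentration, and assessed for percent growth 48 hours later.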 Values without a mark were called inactive. Calls of active or inactive are those of the source.

This test has as its system SK-MEL-2 melanoma. Nature of the test: NCI-60 one-dose screen, 48 h (100 = growth as untreated, 0 = no growth, -100 = all killed). Particulars: 10 µM unless noted. On the procedure: Growth inhibition of the SK-MEL-2 human tumor cell line is measured as a screen for anti-cancer activity. Cells are grown in 96 well plates and exposed to the test compound for 48 hours. Compounds are tested at a single concentration, which is 10^-5 M for most compounds. The reported endpoint is percent growth (GI% or GIPRCNT), where numbers from 0 - 100% represent growth inhibition, and numbers from -100% - 0 represent cell death. For example, a value of 40 represents 60% growth inhibition. A value of 0 means no net growth occurred over the course of the experiment. A value of -40 indicates 40% of cells at the beginning of the experiment died by the end of the experiment. A value of -100 means all cells are dead at the end of the experiment.
NCI-60 Human Tumor Cell Lines Screen was performed using the standard one-dose NCI protocol, which is described in more detail at https://dtp.cancer.gov/discovery_development/nci-60/default.htm.
Compounds with GIPRCNT values below 10 were considered active. Activity score was based on GIPRCNT using the following formula: […]
Score is 0 for GIPRCNT values of 100 or above, 50 for GIPRCNT values of 0, and 100 for GIPRCNT values of -100.
On to `CC(C)(C)C(CCc1ccc(Cl)cc1)N1CCN(C2CCCCC2)CC1` (stereo not given), for which the growth is 72.9%.
To `COc1cc(/C=C/C(=O)c2cccc(-n3cc(-c4ccccc4)[nH]c3=O)c2)ccc1O` belongs 56.5%; to `CC(=O)N1C(=S)NC(=O)C1Cn1c(-c2ccccc2)nc2ccccc21` (stereo not given), 109%.
Turning to `N#CC1=C(c2ccc(Br)cc2)NC(SCC(=O)c2ccc(Br)cc2)NC1=O` (stereo not given), the growth is 98%.
To `Cn1c(=O)c2[nH]c(NN)nc2n(C)c1=O` belongs 105%; to `COc1cc(/C=N/n2c(CN3CCOCC3)nc3ccccc3c2=O)cc(OC)c1OC`, 113%.
To `O=c1[nH]c2ccccc2n1C1CCN(CCOc2ccccc2)CC1` belongs 83.3%; to `c1ccc(-c2nc([P+](c3ccccc3)(c3ccccc3)c3ccccc3)c(N3CCOCC3)o2)cc1`, -25.3% (active).
Then `CCCCn1c(=O)c2c(nc(NCCc3ccc(O)c(O)c3)n2CCC)n(CCCC)c1=O`, with 72.7%; and `Cc1cc(NCc2cc(Nc3ccnc4cc(Cl)ccc34)ccc2F)nc(N2CCOCC2)n1`, with 84.6%.
As for `Cc1cccc(NC(=O)N/C(N)=N/c2nc(C)c(C)s2)c1`, the growth was 43.7%.
Then `COc1cc(CCC[P+](c2ccccc2)(c2ccccc2)c2ccccc2)cc2c1OCO2`, with 6.71% (active); and `O=C(CSc1nnc(-c2ccc(NC(=O)c3cccnc3)cc2)o1)N[C@@H](Cc1ccc(O)cc1)C(=O)O`, with 99.8%.
Take `C=CCn1c(C)nc2cc(Nc3nc(N4CCCC4)nc4ccccc34)ccc21`: the growth is 109%.
Then `CN(c1ccccc1)c1ccc2c(c1)OCCC21CC1Nc1cnccc1C(=O)O` (stereo not given), with 97.5%; and `CCSC1=NC2C(N(CC)C(=O)N2CC)N1/N=C/C=C/c1ccccc1[N+](=O)[O-]` (stereo not given), with 50.3%; and `Cc1ccccc1NC(=O)N/C(N)=N/c1nc(C)c(C)s1`, with 53.9%.
To `Cn1cc(-c2csc(-c3ccccc3)n2)c2cccnc21` belongs -48.2% [100 µM] (active); to `COc1ccc(NC(=O)CSc2nnc(-c3cc(-c4ccc(S(N)(=O)=O)cc4)nc4ccccc34)n2-c2ccccc2)cc1`, 93%.
`N#Cc1c(N)nn(C(=O)c2ccc(NC(=O)c3ccccn3)cc2)c1-c1ccc(Cl)cc1`: the growth was 79.3%.
To `COc1cc(C2CC(=O)Nc3c2c(C)nn3-c2nc3ccccc3[nH]2)cc2c1OCC(=O)N2` (stereo not given) belongs 68.1%; to `Oc1c(CN2CCCC2)cc(COCc2ccc(Br)cc2)c2cccnc12`, -18% (active).
To `COC(=O)c1ccc(CSc2nnc(-c3c(C)nc4ccc(C)cn34)o2)cc1` belongs 105%; to `Cc1nn(-c2ccccc2)c2nc3c(c(-c4ccc(Cl)cc4)c12)CNC1(CCSCC1)N3`, 134%.
Then `Cc1nc2c(c(N3CCCc4ccccc43)n1)CCC2`, with 43.9%; and `O=C(c1ccccc1)N1N=C(c2ccccc2)CC1c1nnc2n(Cc3ccccc3)c(=O)c3c4c(sc3n12)CCCC4` (stereo not given), with 77.6%; and `CC(C)(C)OC(=O)Nc1ccc2c(c1)C(NC(=O)Nc1cccc(C#N)c1)CC(C)(C)O2` (stereo not given), with 36.3%.
With `COc1ccc(C(=O)Nn2c(NCC(=O)N3c4ccccc4Sc4ccccc43)nnc2-c2ccc(O)cc2)cc1`, the growth is 108%.
As for `N#Cc1c(-c2ccccn2)[nH]c(=S)[nH]c1=O`, the growth was 93.7%.
`COc1ccc(-c2c(N)n[nH]c2-c2ccc(Cl)cc2O)cc1OC`: the growth is 78.7%.
Then `S=C(c1ccc2c(c1)OCO2)N1CCN(c2ccccc2Cl)CC1`, with 97.3%; and `Nc1cc2c3c(cccc3c1)C(=O)N(CCN1CCCC1)C2=O`, with 60.2%.
To `O=c1cc(-c2ccc(Cl)cc2)[nH]c2ccccc12` belongs 79.7%; to `CCOC(=O)c1ccc(N2NC(=O)/C(=C/c3ccc([N+](=O)[O-])o3)C2=O)cc1`, 31.8%.
As to `Cc1ccc(NS(=O)(=O)c2ccc3c(c2)C2OCCC2C(c2ccc(C(=O)C(C)C)cc2)N3)cc1C` (stereo not given), the growth was 72.9%.
To `Cn1ccc2c(c1=O)C(=O)c1nccc3c1c-2nc1ccccc13` belongs 98.1%; to `CC1OC(O[C@H]2/C=C/C=C/C=C/C=C/C=C/C=C/C=C/[C@H](C)[C@@H](O)[C@@H](C)[C@H](C)OC(=O)CC(O)CC(O)CCC(O)C(O)CC(O)C[C@]3(O)C[C@H](O)C(C(=O)O)C(C2)O3)C(O)[C@H](N)C1O` (stereo not given in full), 57.6%; to `OC(c1cccc(-n2ccc(C(F)(F)F)n2)c1)c1cnccc1NC1CCCCCC1` (stereo not given), 27.1%.
`Cc1cc(C)c2c(-c3nnc(N)s3)cc(=O)oc2c1`: the growth was 114%.
To `Cc1ccc(-c2cc(-c3ccccc3C)[nH]c(=O)c2C#N)s1` belongs 110%.
